This is an account of results in PubChem BioAssay (EPA / NIEHS).

Activity calls are given as the source filed them. How the source made its calls: active means hit-call score of the fitted dose curve at least 0.9, where 1 is the maximum; inactive means score below 0.9.

The nature of assay [1]: ATG_E_Box_CIS: Attagene CIS-FACTORIAL HepG2 Assay for human Enhancer Box (E-box) (AID 2282936). Particulars: HepG2 E-box cis-reporter transcription, actives raise or lower the signal. The procedure, abridged:
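Endogenous transcription factor activity was sensed in human HepG2 liver cells through transfected cis-promoter reporter units. After 24 h of dosing, total RNA was reverse-transcribed and reporter cDNA resolved by capillary electrophoresis.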

The nature of assay [2]: ATG_M_61_CIS: Attagene CIS-FACTORIAL HepG2 Assay for M61 Transcription Factor (Internal Marker) (AID 2282937). The following applies: HepG2 Attagene CIS-FACTORIAL M61 internal marker reporter; actives raise or lower the signal. The method, boiled down:
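Background-control endpoint: HepG2 cells with cis-regulated reporter constructs, 24 h exposure, reporter mRNA detected via fluorescent primer extension and capillary electrophoresis; values from bidirectional fitting with DMSO baseline.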

Assay [3] is described as follows: ATG_EGR_CIS: Attagene CIS-FACTORIAL HepG2 Assay for human Early Growth Response 1 (EGR1) (AID 2282938). The following applies: HepG2 Attagene CIS-FACTORIAL EGR reporter mRNA; actives raise or lower the signal. The method, boiled down: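 Endpoint derived by bidirectional fitting versus DMSO vehicle. Method: cis-promoter reporter units transfected into HepG2, 24 h dosing, RNA isolation, RT-PCR with 6-FAM primer extension and HpaI digestion, then capillary electrophoresis fluorescence detection.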

Assay [4] is described as follows: ATG_M_19_CIS: Attagene CIS-FACTORIAL HepG2 Assay for M19 Transcription Factor (Internal Marker) (AID 2282939). The following applies: HepG2 Attagene CIS-FACTORIAL M19 internal marker reporter; actives raise or lower the signal. The procedure, abridged:
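Internal marker readout, fitted in both directions against DMSO, from HepG2 cells carrying transfected cis-element reporter constructs; RT-PCR and capillary electrophoresis of reporter mRNA after 24 h exposure.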

Assay [5] in a line: ATG_ERE_CIS: Attagene CIS-FACTORIAL HepG2 Assay for Estrogen Response Element (ERE) (AID 2282940). The following applies: HepG2 ERE cis-reporter, Attagene RNA transcript; actives raise or lower the signal. The procedure, abridged: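 After 24 h compound treatment, RNA from transfected HepG2 cells was reverse-transcribed, reporter cDNA PCR-amplified, FAM-labelled, HpaI-cut and resolved by capillary electrophoresis. ERE-driven cis reporter transcripts reflect endogenous factors; gain or loss scored against DMSO.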

The nature of assay [6]: ATG_Ets_CIS: Attagene CIS-FACTORIAL HepG2 Assay for human Erythroblast Transformation Specific (ETS) (AID 2282941). Particulars: HepG2 ETS cis-reporter transcription; AC50: actives raise or lower the signal unless noted; outcome: actives raise or lower the signal unless noted. The method, boiled down: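 RT-PCR/capillary electrophoresis fluorescence read-out of reporter mRNA; HepG2 transient multi-reporter transfection; 24 h compound exposure; gain or loss of signal fitted bidirectionally relative to DMSO.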

Assay [7] concerns the target Hepatocyte nuclear factor 3-beta (Homo sapiens) (UniProt Q9Y261). As to the kind of experiment: ATG_FoxA2_CIS: Attagene CIS-FACTORIAL HepG2 Assay for human Forkhead box A2 (FOXA2) (AID 2282942). Particulars: HepG2 cis-reporter transcription factor activity, 24 h; actives raise or lower the signal. The procedure, abridged:
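Measured: reporter mRNA induction or loss in HepG2 transiently carrying multiple cis-regulated reporter units, 24 h after dosing. Quantified by RT-PCR plus capillary electrophoresis, normalised to DMSO.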

Assay [8] is described as follows: ATG_FoxO_CIS: Attagene CIS-FACTORIAL HepG2 Assay for human Forkhead box O (FoxO) (AID 2282943). The following applies: HepG2 Attagene cis-reporter, FoxO element, mRNA; actives raise or lower the signal. The method, boiled down:
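Values reflect reporter mRNA induction or loss in HepG2 cells 24 h post-dosing, fitted bidirectionally with DMSO as negative control and baseline. Detection used RT-PCR and fluorescence capillary electrophoresis.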

The nature of assay [9]: ATG_GATA_CIS: Attagene CIS-FACTORIAL HepG2 Assay for human GATA Binding Protein (AID 2282944). The following applies: HepG2 GATA cis-element reporter, Attagene multiplex mRNA; actives raise or lower the signal. The procedure, abridged: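 Reporter transcripts from a GATA cis-regulated unit, among multiplexed reporters in transfected HepG2 cells, were measured by RT-PCR with capillary electrophoresis after 24 h dosing. Induction or loss scored relative to DMSO.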

The target in assay [10] is Bile acid receptor (Homo sapiens) (UniProt Q96RI1). In words: ATG_IR1_CIS: Attagene CIS-FACTORIAL HepG2 Assay for human Nuclear Receptor Subfamily 1 Group H Member 4 (NR1H4), IR1 submotif (AID 2282946). Particulars: IR1 reporter transcription, actives raise or lower the signal. The procedure, abridged: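 Readout: reporter transcript levels by RT-PCR with fluorescent capillary electrophoresis, from HepG2 cells transiently transfected with multiplexed cis-regulated reporters and dosed 24 h. Gain- or loss-of-signal fitted versus DMSO negative control.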
Sequence of Bile acid receptor (Homo sapiens) (Q96RI1 whole entry, looked up): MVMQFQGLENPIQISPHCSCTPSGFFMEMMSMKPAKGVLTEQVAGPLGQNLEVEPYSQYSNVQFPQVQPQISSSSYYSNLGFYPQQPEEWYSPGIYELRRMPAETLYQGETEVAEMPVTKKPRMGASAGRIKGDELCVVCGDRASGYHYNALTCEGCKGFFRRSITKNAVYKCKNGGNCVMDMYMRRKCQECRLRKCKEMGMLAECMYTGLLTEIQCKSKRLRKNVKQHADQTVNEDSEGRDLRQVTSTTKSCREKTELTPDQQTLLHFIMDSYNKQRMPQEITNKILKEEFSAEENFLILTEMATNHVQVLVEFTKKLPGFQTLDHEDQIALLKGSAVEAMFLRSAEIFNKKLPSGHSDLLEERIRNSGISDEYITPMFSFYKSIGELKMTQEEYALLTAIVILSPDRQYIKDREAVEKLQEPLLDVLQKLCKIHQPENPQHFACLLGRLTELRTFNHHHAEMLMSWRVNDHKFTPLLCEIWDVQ

Assay [11] can be described thus: ATG_GRE_CIS: Attagene CIS-FACTORIAL HepG2 Assay for human Glucocorticoid Response Elements (GRE) (AID 2282947). The following applies: HepG2 GRE cis-reporter, Attagene multiplex mRNA; AC50: actives raise or lower the signal unless noted; outcome: actives raise or lower the signal unless noted. The procedure, abridged: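 Cells (HepG2) bearing transfected cis-promoter reporter transcription units were treated with chemical for 24 hours. Reporter mRNA was measured via RT-PCR with capillary electrophoresis, and activity was fitted in both directions relative to DMSO.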

Assay [12] can be described thus: ATG_ISRE_CIS: Attagene CIS-FACTORIAL HepG2 Assay for human Interferon Regulatory Factor 1 (IRF1) binding to an Interferon-Stimulated Response Element (ISRE) (AID 2282948). Particulars: HepG2 ISRE cis-reporter (Attagene), mRNA transcription readout; actives raise or lower the signal. The method, boiled down:
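Read-out: fluorescent RT-PCR products resolved by capillary electrophoresis, reporting endogenous transcription factor activity via ISRE-driven reporter mRNA in transfected HepG2 cells dosed for 24 h; gain or loss fitted relative to DMSO.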

Assay [13] can be described thus: ATG_M_32_CIS: Attagene CIS-FACTORIAL HepG2 Assay for M32 Transcription Factor (Internal Marker) (AID 2282949).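 Further: background control marker of the multiplexed CIS panel rather than a real target.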 The following applies: HepG2 Attagene cis-factorial M32 reporter, mRNA; actives raise or lower the signal. The method, boiled down: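 HepG2 transfectants (cis-regulated reporter transcription units) dosed 24 h. Reporter mRNA by RT-PCR plus CE, analysed as gain or loss relative to DMSO.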

Assay [14] can be described thus: ATG_M_06_CIS: Attagene CIS-FACTORIAL HepG2 Assay for M06 Transcription Factor (Internal Marker) (AID 2282950). Particulars: HepG2 Attagene CIS-FACTORIAL M06 internal marker reporter; actives raise or lower the signal. The method, boiled down:
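Serves as a background control readout. Transfected HepG2 exposed to compounds for 24 h, then reporter transcripts quantified by fluorescent RT-PCR and capillary electrophoresis. Both directions fitted against DMSO baseline.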

The target of assay [15] is Hypoxia-inducible factor 1-alpha (Homo sapiens) (UniProt Q16665). In words: ATG_HIF1a_CIS: Attagene CIS-FACTORIAL HepG2 Assay for human Hypoxia Inducible Factor 1 (HIF1A) (AID 2282951). The following applies: HepG2 Attagene cis-factorial HIF1a reporter transcription; actives raise or lower the signal. The procedure, abridged: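 Dosed 24 h, transfected HepG2 cells yielded total RNA whose reporter transcripts were RT-PCR-amplified and sized by capillary electrophoresis using fluorescent labelling; DMSO defined baseline, with gain and loss of signal both fitted.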
Sequence of Hypoxia-inducible factor 1-alpha (Homo sapiens) (Q16665 whole entry, looked up): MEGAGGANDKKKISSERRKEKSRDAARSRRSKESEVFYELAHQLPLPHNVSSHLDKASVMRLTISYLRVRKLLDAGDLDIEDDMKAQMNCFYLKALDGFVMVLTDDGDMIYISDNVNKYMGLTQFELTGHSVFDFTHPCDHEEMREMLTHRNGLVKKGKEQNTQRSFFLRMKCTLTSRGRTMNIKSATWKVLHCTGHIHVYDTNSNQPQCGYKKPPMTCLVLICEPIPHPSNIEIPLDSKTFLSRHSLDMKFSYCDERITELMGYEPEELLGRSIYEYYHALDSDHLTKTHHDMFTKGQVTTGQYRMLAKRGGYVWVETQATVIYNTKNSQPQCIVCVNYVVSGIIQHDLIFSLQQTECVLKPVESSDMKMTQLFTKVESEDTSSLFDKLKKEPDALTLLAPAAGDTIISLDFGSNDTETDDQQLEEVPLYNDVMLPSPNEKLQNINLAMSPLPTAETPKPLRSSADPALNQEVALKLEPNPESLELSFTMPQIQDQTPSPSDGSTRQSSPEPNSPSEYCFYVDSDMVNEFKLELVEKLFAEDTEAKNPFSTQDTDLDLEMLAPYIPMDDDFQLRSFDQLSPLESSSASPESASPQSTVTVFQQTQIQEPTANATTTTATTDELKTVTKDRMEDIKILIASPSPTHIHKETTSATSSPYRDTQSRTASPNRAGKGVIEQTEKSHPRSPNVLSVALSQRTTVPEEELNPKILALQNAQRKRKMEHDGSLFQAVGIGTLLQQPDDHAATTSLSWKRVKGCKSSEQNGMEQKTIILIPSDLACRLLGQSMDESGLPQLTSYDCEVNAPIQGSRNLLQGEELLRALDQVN

Assay [16] has as its target Hepatocyte nuclear factor 6 (Homo sapiens) (UniProt Q9UBC0). As to the kind of experiment: ATG_HNF6_CIS: Attagene CIS-FACTORIAL HepG2 Assay for human Hepatocyte Nuclear Factor 6 (HNF6) (AID 2282952). The following applies: HepG2 Attagene cis-factorial HNF6 reporter transcription; actives raise or lower the signal. The method, boiled down:
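Using cis-element reporters in HepG2 liver cells, the assay tracks endogenous factor-driven transcription 24 h post-dosing. Signal comes from 6-FAM-labelled, HpaI-digested RT-PCR fragments, with gain or loss scored against DMSO.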

The target of assay [17] is Heat shock factor protein 1 (Homo sapiens) (UniProt Q00613). In words: ATG_HSE_CIS: Attagene CIS-FACTORIAL HepG2 Assay for human Heat Shock Transcription Factor 1 (HSE) (AID 2282953). The following applies: HepG2 HSE cis-reporter, Attagene RNA transcription; actives raise or lower the signal. The method, boiled down:
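Endogenous transcription factor activity in transiently transfected HepG2, read as reporter mRNA by RT-PCR with fluorescent capillary electrophoresis after 24 h. Gain or loss of signal fitted versus DMSO baseline.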

A short description of assay [18]: ATG_MRE_CIS: Attagene CIS-FACTORIAL HepG2 Assay for human Metal Responsive Element (MRE) (AID 2282954). The following applies: HepG2 MRE cis-reporter transcription, Attagene multiplex; actives raise or lower the signal. The procedure, abridged:
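Cells were transfected with cis-promoter reporter transcription units, then dosed for 24 h. RNA was reverse-transcribed, amplified, fluorescently labelled and resolved by capillary electrophoresis, and activity was fitted in both directions relative to DMSO.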

Assay [19] can be described thus: ATG_PBREM_CIS: Attagene CIS-FACTORIAL HepG2 Assay for human Phenobarbital-responsive Enhancer Module (PBREM) (AID 2282955). Particulars: HepG2 PBREM cis-reporter, Attagene multiplexed transcription; actives raise or lower the signal. The procedure, abridged:
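Transfected liver-derived HepG2 cells exposed 24 h; PBREM reporter transcript quantified via RT-PCR and capillary electrophoresis, with activity in either direction referenced to DMSO.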

A short description of assay [20]: ATG_GLI_CIS: Attagene CIS-FACTORIAL HepG2 Assay for human Zinc Finger Protein GLI1 (AID 2282945). The following applies: HepG2, Attagene cis-factorial reporter mRNA, GLI element; actives raise or lower the signal. The method, boiled down:
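HepG2 cells transiently transfected with cis-promoter multiplexed reporter units report endogenous transcription factor activity. After 24 h chemical exposure, reporter mRNA was quantified by RT-PCR, 6-FAM labelling, HpaI digestion and capillary electrophoresis, with bidirectional fitting against DMSO.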

Sequence of Heat shock factor protein 1 (Homo sapiens) (Q00613 whole entry, looked up): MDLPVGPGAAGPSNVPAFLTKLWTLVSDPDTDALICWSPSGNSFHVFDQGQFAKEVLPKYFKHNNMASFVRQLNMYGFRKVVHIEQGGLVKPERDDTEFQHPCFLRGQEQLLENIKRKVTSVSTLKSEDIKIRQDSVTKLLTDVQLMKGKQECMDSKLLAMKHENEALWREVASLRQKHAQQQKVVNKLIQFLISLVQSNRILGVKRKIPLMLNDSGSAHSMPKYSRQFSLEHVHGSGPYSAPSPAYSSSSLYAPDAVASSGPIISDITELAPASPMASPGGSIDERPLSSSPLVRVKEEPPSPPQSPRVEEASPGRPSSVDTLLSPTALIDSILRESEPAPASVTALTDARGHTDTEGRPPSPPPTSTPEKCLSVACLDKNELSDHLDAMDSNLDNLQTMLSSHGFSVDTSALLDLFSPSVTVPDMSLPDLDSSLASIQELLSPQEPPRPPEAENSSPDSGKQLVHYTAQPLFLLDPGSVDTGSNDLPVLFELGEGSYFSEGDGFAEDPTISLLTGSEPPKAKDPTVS
Sequence of Hepatocyte nuclear factor 6 (Homo sapiens) (Q9UBC0 whole entry, looked up, the tested form may be a part): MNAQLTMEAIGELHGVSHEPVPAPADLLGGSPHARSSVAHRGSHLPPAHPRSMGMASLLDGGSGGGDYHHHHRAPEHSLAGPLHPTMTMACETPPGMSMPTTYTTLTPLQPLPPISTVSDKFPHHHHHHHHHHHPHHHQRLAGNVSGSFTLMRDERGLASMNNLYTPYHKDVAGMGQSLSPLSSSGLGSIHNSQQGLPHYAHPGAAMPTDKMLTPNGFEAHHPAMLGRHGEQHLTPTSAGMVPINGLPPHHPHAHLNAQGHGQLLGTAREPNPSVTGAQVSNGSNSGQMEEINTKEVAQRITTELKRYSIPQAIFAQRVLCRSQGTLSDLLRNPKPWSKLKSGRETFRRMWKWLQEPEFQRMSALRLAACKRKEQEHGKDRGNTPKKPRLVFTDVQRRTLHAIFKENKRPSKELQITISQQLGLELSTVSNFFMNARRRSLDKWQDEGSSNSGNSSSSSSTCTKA
Sequence of Hepatocyte nuclear factor 3-beta (Homo sapiens) (Q9Y261 whole entry, looked up): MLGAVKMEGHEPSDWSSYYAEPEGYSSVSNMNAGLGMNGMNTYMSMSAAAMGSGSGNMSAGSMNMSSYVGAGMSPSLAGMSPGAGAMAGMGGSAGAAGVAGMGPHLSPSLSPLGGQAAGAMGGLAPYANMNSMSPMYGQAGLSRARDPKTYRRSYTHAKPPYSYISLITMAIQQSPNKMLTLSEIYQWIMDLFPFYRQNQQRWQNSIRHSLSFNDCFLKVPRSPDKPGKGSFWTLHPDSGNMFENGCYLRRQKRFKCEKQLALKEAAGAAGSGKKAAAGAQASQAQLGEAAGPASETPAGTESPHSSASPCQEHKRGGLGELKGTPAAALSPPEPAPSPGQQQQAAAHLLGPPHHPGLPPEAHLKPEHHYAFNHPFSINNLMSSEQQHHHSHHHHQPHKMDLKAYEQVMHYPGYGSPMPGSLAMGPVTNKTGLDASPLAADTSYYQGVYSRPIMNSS

Turning to `CCCCCCCCCCCCCC[n+]1ccccc1`, the outcome in assay [1], in assay [2], in [4], in [5], in [6] and in assay [8] was inactive. Besides, the compound was classed as inactive in assay [9], in assay [10], in assay [11], in [12], in assay [13] and in assay [14]. Also, the call in [15], in assay [16], in assay [17], in assay [18] and in assay [19] was inactive. Also, the half-maximal activity concentration (AC50) in [3] was 2.52 µM (active); in assay [7], 18.2 µM (active).
Consider `N=C(N)c1ccc(OCCCCCOc2ccc(C(=N)N)cc2)cc1`, for which the AC50 is 137 µM (active) in [1]; 87.5 µM (active) in assay [3]; 23.2 µM (active) in [5]; 113 µM (active) in assay [15]; 65.2 µM (active) in assay [18]. Also, the result in [2], in assay [4], in [6], in assay [7], in [8] and in [9] was inactive. Further, the result in assay [20], in assay [11], in assay [13], in assay [14], in [16] and in assay [17] was inactive.
On to `FC(F)(F)C1(F)C(F)(F)C(F)(F)C(F)(F)C1(F)F`, for which the outcome in assay [1], in assay [2], in [3], in assay [4], in assay [5] and in [6] was inactive. Moreover, the outcome in assay [7], in assay [8], in assay [9], in assay [10], in [11] and in [12] was inactive. The outcome in assay [13], in [14], in assay [15], in assay [16], in assay [17] and in assay [19] was inactive.
Turning to `CCOC=C(C(=O)OCC)C(=O)OCC`, the outcome in assay [1], in assay [2], in assay [3], in assay [4], in assay [5] and in assay [6] was inactive. Besides, the result in assay [7], in assay [8], in assay [9], in assay [20], in assay [10] and in assay [11] was inactive. Besides, the outcome in assay [12], in assay [13], in assay [14], in assay [15], in assay [16] and in [17] was inactive. The result in assay [19] was inactive.
